Measured values from PubChem BioAssay (NCATS).
Results filed as inconclusive are left out. A number with no mark means an inactive call. The source made the active and inactive calls. Calls follow the shape of the dose curve; as a rule, active = well fitted cell-killing curve with a large enough effect; inconclusive = small, poorly fitted or top-dose-only effect, or effect the other way; inactive = no such curve, though single readings can be large or run the other way.

assay: Quantitative High-Throughput drug screen in 47 multiple myeloma cell lines against the NCATS MIPE library collection: Karpas620_DSMZ cell viability assay (AID 1918959); conditions: Karpas620 myeloma viability, CellTiter-Glo ATP luminescence, 48 h; series mostly up to 45.8 µM; viability (% of DMSO): at the top concentration; also: nearly all actives have a fitted effect of over 30% in size
Text: PI: Beverly A. Mock Ph.D.
Laboratory of Cancer Biology and Genetics,
Center for Cancer Research, National Cancer Institute,
National Institute of Health, Bethesda, Maryland
Drug resistance and disease progression are common in multiple myeloma (MM) patients, underscoring the need for new therapeutic combinations. […] We hypothesized that effective combinations would reduce MYC expression and enhance p16 activity. […] These preclinical data identify potentially useful drug combinations for evaluation in drug-resistant MM and reveal potential mechanisms of combined drug sensitivity.
Described herein is the primary MIPE qHTS used to cherrypick compounds. Validated compounds were then further tested for potential synergistic activiy.
[1] Peat TJ, Gaikwad SM, Dubois W, Gyabaah-Kessie N, Zhang S, Gorjifard S, Phyo Z, Andres M, Hughitt VK, Simpson RM, Miller MA, Girvin AT, Taylor A, Williams D, D'Antonio N, Zhang Y, Rajagopalan A, Flietner E, Wilson K, Zhang X, Shinn P, Klumpp-Thomas C, McKnight C, Itkin Z, Chen L, Kazandijian D, Zhang J, Michalowski AM, Simmons JK, Keats J, Thomas CJ, Mock BA. Drug combinations identified by high-throughput screening promote cell cycle transition and upregulate Smad pathways in myeloma. Cancer Lett. 2023 Aug 1;568:216284. doi: 10.1016/j.canlet.2023.216284. Epub 2023 Jun 24. PMID: 37356470; PMCID: PMC10408729.
SEQUENCE No. (e.g., 1, 2, 3, etc.); […] (e.g., Cells, Incubation, Reagent, etc.); VALUE and DESCRIPTION.
1; Cells; 5 uL; white, solid bottom 1536-well Greiner assay plate.
2; Compounds; 23 nL; Kalypsis pin tool (Wako USA) equipped with a 1536-well pin head to transfer to the assay plates.
3; Incubation; 48 hours; 37C incubation.
4; Reagent;5uL; CellTiter Glo (Promega).
5; Detector; 425V; Luminescence; Viewlux PerkinElmer.
NOTES (numbers refer to Sequence numbers above)
1. The cell-based screening methods employed in this study were like those previously published. Briefly, the corresponding myeloma cell lines were screened in 1,536-well plates with 500 cells, 5-uL per well for inhibition of cell viability (assessed by measuring ATP levels with CellTiterGlo).
2. NCATS MIPE 4.0 library of approved and investigational drugs were added using the Kalypsis pin tool. Wells treated with DMSO only for 100% viability and media only wells for 0% viability were used as controls.
3. The assay plates were covered and incubated for 48 hours in a 37C, 5% CO2 incubator with controlled humidity.
4. After 48 hours, CellTilter-GloTM luminescent substrate mix (Promega) reagent was added to the assay plate and plates we incubated for 5 min at room temperature.
5. Signal was measured as median relative luminescence units on a ViewLux (PerkinElmer) multiplate reader.
[1] Heske CM, Davis MI, Baumgart JT, Wilson K, Gormally MV, Chen L, Zhang X, Ceribelli M, Duveau DY, Guha R, Ferrer M, Arnaldez FI, Ji J, Tran HL, Zhang Y, Mendoza A, Helman LJ, Thomas CJ. Matrix Screen Identifies Synergistic Combination of PARP Inhibitors and Nicotinamide Phosphoribosyltransferase (NAMPT) Inhibitors in Ewing Sarcoma. Clin Cancer Res. 2017 Dec 1;23(23):7301-7311. doi: 10.1158/1078-0432.CCR-17-1121. Epub 2017 Sep 12. PMID: 28899971; PMCID: PMC6636827.
Potency is read from the fitted curve at half-maximal effect.

Question: Which Potency does the source give for `CC(C)(O)c1cc2nc(-c3cnc(N)nc3)nc(N3CCOCC3)c2s1` here?
Answer: 166 nM (active)

Question: For `Cc1ccc(NC(=O)C2(c3ccc4c(c3)OC(F)(F)O4)CC2)nc1-c1cccc(C(=O)O)c1`, which Potency is on record?
Answer: 166 nM (active)

Question: For `Cc1cn(-c2cc(NC(=O)c3ccc(C)c(Nc4nccc(-c5cccnc5)n4)c3)cc(C(F)(F)F)c2)cn1`, which “viability (% of DMSO)” value is on record?
Answer: 100%

Question: With `O=C(CCCCCCNC(=O)c1cnc(N(c2ccccc2)c2ccccc2)nc1)NO` as the compound, how does the Potency read?
Answer: 5900 nM (active)

Question: With `Cn1c2cc(S(C)=O)sc2c2cnn(Cc3cccc(N)c3)c(=O)c21` (stereo not given) as the compound, how does the “viability (% of DMSO)” value read?
Answer: 120%

Question: Which Potency does the source give for `CNC(=O)CN1CCC(Oc2cc3c(Nc4cccc(Cl)c4F)ncnc3cc2OC)CC1` here?
Answer: 1 nM (active)

Question: For `C[C@]12CC[C@H](O)CC1=CCC1C2CC[C@]2(C)C(n3cnc4ccccc43)=CCC12` (stereo not given in full), which “viability (% of DMSO)” value is on record?
Answer: 114%

Question: Which “viability (% of DMSO)” value does the source give for `Cc1coc2c1C(=O)C(=O)c1c-2ccc2c1CCCC2(C)C` here?
Answer: 128%

Question: With `O=C(c1ccc(Nc2nccc(-c3cc4ccccc4s3)n2)cc1)N1CCC(N2CCCC2)CC1` as the compound, how does the Potency read?
Answer: 4180 nM (active)

Question: Which Potency does the source give for `O=C(O)C1(Cc2cccc(Nc3nccs3)n2)CCC(Oc2cccc(Cl)c2F)CC1` (stereo not given) here?
Answer: 74.3 nM (active)

Question: With `CC(NCc1ccc2c(c1)nc(NC(=O)c1ccc(-c3cn[nH]c3)s1)n2CC(C)(C)O)C(C)(C)C` (stereo not given) as the compound, how does the Potency read?
Answer: 264 nM (active)

Question: Which “viability (% of DMSO)” value does the source give for `OCc1ccc(-c2ccc(-c3ccc(CO)s3)o2)s1` here?
Answer: 117%

Question: Which Potency does the source give for `C=CC(=O)Nc1cccc(Oc2nc(Nc3ccc(N4CCN(C)CC4)cc3)ncc2Cl)c1` here?
Answer: 5260 nM (active)

Question: For `CS(=O)(=O)c1ccc(-c2cnc(N)c(C(=O)Nc3ccccc3)n2)cc1`, which “viability (% of DMSO)” value is on record?
Answer: 109%

Question: For `CC(C)c1cc(-c2n[nH]c(=O)n2-c2ccc3c(ccn3C)c2)c(O)cc1O`, which Potency is on record?
Answer: 29.6 nM (active)

Question: For `CNC(=O)c1nn(C)c2c1C(C)(C)Cc1cnc(Nc3ccc(N4CCN(C)CC4)cc3)nc1-2`, which Potency is on record?
Answer: 4690 nM (active)

Question: For `O=C(C=Cc1cccc(S(=O)(=O)Nc2ccccc2)c1)NO`, which Potency is on record?
Answer: 2410 nM (active)

Question: With `N#Cc1c(O)c2c(-c3ccc(-c4ccccc4O)cc3)csc2[nH]c1=O` as the compound, how does the “viability (% of DMSO)” value read?
Answer: 117%

Question: With `Cc1cc(Nc2cc(N3CCN(C)CC3)nc(Sc3ccc(NC(=O)C4CC4)cc3)n2)n[nH]1` as the compound, how does the Potency read?
Answer: 33.2 nM (active)

Question: Which “viability (% of DMSO)” value does the source give for `Cc1cn2cc(C(=O)N(C)CCO)cc(N[C@@H]3CCOc4cccc(C)c43)c2n1` here?
Answer: 99.2%

Question: With `CC[C@@]1(O)C(=O)OCc2c1cc1n(c2=O)Cc2cc3cc(O)ccc3nc2-1` as the compound, how does the Potency read?
Answer: 1870 nM (active)

Question: Which Potency does the source give for `Cc1nc(Nc2n[nH]c3c2CN(C(=O)N[C@H](CN(C)C)c2ccccc2)C3(C)C)c2sccc2n1` here?
Answer: 2640 nM (active)

Question: Which Potency does the source give for `C[C@@H]1COC(Nc2ccc3ncnc(Nc4ccc(OCc5nccs5)c(Cl)c4)c3c2)=N1` here?
Answer: 14800 nM (active)

Question: For `Cc1ccc(-c2ncn(-c3ccc(Nc4nccc(-c5cccc(N6CCOCC6)c5)n4)cc3)n2)cn1`, which Potency is on record?
Answer: 209 nM (active)

Question: Which “viability (% of DMSO)” value does the source give for `Nc1cccc(-c2cc3c(Oc4cccc(O)c4)ncnc3[nH]2)c1` here?
Answer: 115%

Question: Which viability (% of DMSO) does the source give for `COc1ccc(CC2c3cc(OC)c(OC)cc3CC[N+]2(C)CCC(=O)OCCCCCOC(=O)CC[N+]2(C)CCc3cc(OC)c(OC)cc3C2Cc2ccc(OC)c(OC)c2)cc1OC` (stereo not given) here?
Answer: 107% [at 5.15 µM]

Question: Which “viability (% of DMSO)” value does the source give for `CN[C@H]1CCc2cc(OC)c(OC)c(OC)c2-c2ccc(OC)c(=O)cc21` here?
Answer: 52.5%

Question: Which “viability (% of DMSO)” value does the source give for `COC(=O)C[C@](O)(CCCC(C)(C)O)C(=O)O[C@@H]1C(OC)=C[C@]23CCCN2CCc2cc4c(cc2[C@H]13)OCO4` here?
Answer: 126%

Question: For `COc1cccc(-c2ccc(NC(=O)C3=C(C(=O)O)CCC3)c(F)c2)c1`, which “viability (% of DMSO)” value is on record?
Answer: 94.8%

Question: For `CCCn1c(=O)c2[nH]c(-c3cnn(Cc4cccc(C(F)(F)F)c4)c3)nc2n(CC)c1=O`, which “viability (% of DMSO)” value is on record?
Answer: 119%

Question: For `CC(=O)Nc1sc2c(c1-c1nc3ccccc3s1)CNC2`, which “viability (% of DMSO)” value is on record?
Answer: 82.2%

Question: For `Cc1cc(Nc2nc(N[C@@H](C)c3ccc(F)cc3)c(C#N)cc2F)n[nH]1`, which Potency is on record?
Answer: 296 nM (active)

Question: With `N#CCNC(=O)c1ccc(-c2ccnc(Nc3ccc(N4CCOCC4)cc3)n2)cc1` as the compound, how does the “viability (% of DMSO)” value read?
Answer: 113%

Question: For `COc1cc(C)c(Sc2cnc(NC(=O)c3ccc(CNC(C)C(C)C)cc3)s2)cc1C(=O)N1CCN(C(C)=O)CC1` (stereo not given), which “viability (% of DMSO)” value is on record?
Answer: 109%

Question: Which Potency does the source give for `COc1cc2ncnc(Nc3ccc(F)c(Cl)c3)c2cc1NC(=O)C=CCN1CCCCC1` here?
Answer: 2960 nM (active)

Question: For `COc1cccc2c(NCc3ccccc3)nc(-n3c(N)nc4ccccc43)nc12`, which Potency is on record?
Answer: 1480 nM (active)

Question: Which “viability (% of DMSO)” value does the source give for `O=C(CCCCCCC(=O)Nc1ccc([C@H]2O[C@@H](CSc3nc(-c4ccccc4)c(-c4ccccc4)o3)C[C@@H](c3ccc(CO)cc3)O2)cc1)NO` here?
Answer: 108%

Question: Which “viability (% of DMSO)” value does the source give for `O=C(C=Cc1c(C(=O)O)[nH]c2cc(Cl)cc(Cl)c12)Nc1ccccc1` here?
Answer: 110%

Question: Which “viability (% of DMSO)” value does the source give for `O=C(O)CO.[NH2-].[NH2-].[Pt+2]` here?
Answer: 117%

Question: With `O=C(NCCS(=O)(=O)c1ccc(C(F)(F)F)cn1)c1ccc(Cl)cc1` as the compound, how does the “viability (% of DMSO)” value read?
Answer: 101%
